Results on 94 molecules are retold here after PubChem BioAssay AID588689 (Southern Research Specialized Biocontainment Screening …, 2011).

Out of some 340,000 compounds screened, about 1,000 (0.29%) were called active. No stated cut-off is given here; in the data, inconclusive means inhibition above about 29% without an active follow-up result; inactive means below that. These entries were drawn from the full list. Entries with a potency or affinity are not part of this list.

The target in this assay is Genome polyprotein (Dengue virus type 2 (strain 16681-PDK53)) (UniProt P29991). The assay can be described thus: Dengue-2 NS5 methyltransferase inhibitors, primary screen, biochemical, confirmation dose response (AID 588689). The settings on record: Dengue-2 NS5 methyltransferase capping enzyme assay, at 25 µM, stronger effect = higher value.
Setting [1] is: measured here: pilot screen replicate inhibition.

Turning to `COC(=O)Nc1ccc(S(=O)(=O)N2CCCC(C(=O)N3CC(C)OC(C)C3)C2)cc1` (stereo not drawn), the inhibition (commonly the change of the read-out against control, counted positive when it falls) was -5.54% (inactive). The same measure, in the same setting: for `O=C(CSc1nnc2ccc(-c3ccccn3)nn12)Nc1ccc(F)cc1` the value was 2.75% (inactive); for `C[C@@H]1CN(C(=O)c2cc(COc3cccc(C(F)(F)F)c3)on2)C[C@H](C)O1`, -9.08% (inactive). The same measure, in the same setting: for `COc1ccccc1C(=O)Nc1ccnn1C1CCN(Cc2cn(C)c3ccccc23)CC1` the value was -3.88% (inactive); for `CCC(CC)=NNc1ccc([N+](=O)[O-])cc1[N+](=O)[O-]`, -0.89% (inactive); for `C/C(CCC(=O)O)=N/Nc1ccc([N+](=O)[O-])cc1[N+](=O)[O-]`, -3.25% (inactive). The same measure, in the same setting: the same measure for `Cc1ccc(CN2CCN(CC(=O)NC(C)CCc3ccccc3)C2=O)cc1` (stereo not drawn): -4.17% (inactive). For the molecule `CCCc1cc(=O)c2ccc(OCC(C)=O)cc2o1`, the inhibition was -9.24% (inactive).

In the case of `CC(C)N(CCNS(=O)(=O)c1ccc(Cl)cc1)C(C)C`, the inhibition was 0.97% (inactive). Consider `COCCC(=O)NNS(=O)(=O)c1ccc(Cl)cc1`, for which the inhibition was 5.47% (inactive). The same measure, in the same setting: for `CCOc1ccc(NC(=O)c2ccc(S(=O)(=O)N3CCOCC3)cc2)cc1` the value was 1.78% (inactive); for `CC(C(=O)O)N1C(=O)C2C3c4ccccc4C(c4ccccc43)[C@@H]2C1=O` (stereo partly drawn), -2.61% (inactive); for `CN1C(=O)C2C3c4ccccc4C(c4ccccc43)[C@@H]2C1=O` (stereo partly drawn), -1.31% (inactive).

In the case of `CCC(C(=O)O)P(=O)(c1ccc(Cl)cc1)c1ccc(Cl)cc1` (stereo not drawn), the inhibition is -8.59% (inactive). The same measure, in the same setting: the same measure for `CCCCCSc1nncc(=O)[nH]1`: 4.01% (inactive). On the same count and under the same terms, the same measure for `COC1=CC(=O)C(OC)=C(OC)C1=O`: 6.99% (inactive).

As for `COc1ccc(-c2cccc(NC(=O)c3cccs3)c2)nn1`, the inhibition was -3.63% (inactive). `O=C(CSc1nc2ccccc2s1)Nc1cc(S(=O)(=O)N2CCOCC2)ccc1Cl`: the inhibition is -0.74% (inactive).

`O=C1SCC(c2ccc(Cl)cc2Cl)=NN1Cc1nnc(-c2ccccc2)o1`: the inhibition is -1.48% (inactive).

As for `O=C(O)CSc1ncnc2c1sc1nc(-c3ccccc3)c3c(c12)CCC3`, the inhibition was 22.7% (inactive). The same measure, in the same setting: the same measure for `O=c1[nH]cnc2c1sc1nc(-c3ccccc3)c3c(c12)CCCC3`: -9.17% (inactive); for `CCN(CC)c1ccc(S(=O)(=O)N2CCOCC2)cc1NC(=O)CSC(=S)N1CCCC1`: -4.86% (inactive). The same measure, in the same setting: for `COCCN(C(=O)CSc1nnc(-c2cccc(Cl)c2)n1N)c1c(N)n(CC(C)C)c(=O)[nH]c1=O` the value was -1.15% (inactive).

On to `C/C=N\NC(=O)CNC(=O)CNC(=O)c1ccccc1`, for which the inhibition was -9.83% (inactive). Still for that read-out and setting: the same measure for `Oc1ccc(Cl)cc1CNC1CCCCC1`: -11.2% (inactive). Consider `Oc1ccc(CNC2CCCCC2)cc1`, for which the inhibition was -4.06% (inactive). `CC(=O)NCCNC(=O)c1oc2ccccc2c1CSc1ncn[nH]1`: the inhibition was 0% (inactive).

As for `Cc1cc(C)nc(N/N=C/c2ccccc2OCC(=O)O)n1`, the inhibition is 0% (inactive). As to `COc1cccc(N=Cc2nc(-c3ccccc3)oc2OC(C)=O)c1`, the inhibition was -7.76% (inactive). Same read-out and setting: for `COc1ccc(N=Cc2nc(-c3ccccc3)oc2OC(C)=O)cc1` the value was -15.3% (inactive).

With `O=C1c2ccccc2C(=O)N1c1ccccc1`, the inhibition is -3.62% (inactive). On the same count and under the same terms, for `COc1ccc(-c2noc(-c3ccccc3C(=O)NCc3ccco3)n2)cc1OC` the value was -1.61% (inactive); for `CCOC(=O)N1CCN(C(=O)/C=C/c2ccc(OC)c(OC)c2)CC1`, -5.82% (inactive). Same read-out and setting: for `COc1ccccc1/C=c1\sc2nc(-c3ccco3)nn2c1=O` the value was 20.1% (inactive); for `COc1ccccc1/C=C/C=c1\sc2nc(=O)c(Cc3ccccc3)nn2c1=O`, -9.19% (inactive). Regarding `COc1ccccc1/C=c1\sc2nc(-c3ccccc3OC)nn2c1=O`, the inhibition was 5.01% (inactive). Further, the inhibition under setting [1] came out at 1.52%.

In the case of `CCOc1ccccc1/C=c1\sc2ncnn2c1=O`, the inhibition was 3.42% (inactive). On to `Cc1cccc(NS(=O)(=O)c2ccc(NS(=O)(=O)c3cccs3)cc2)c1`, for which the inhibition was 13.3% (inactive).

As for `N#C/C=C/N1CCC(Cc2ccccc2)CC1`, the inhibition was -4.96% (inactive).

Take `N#CCCN(C(=O)COC(=O)Cc1ccc(Br)cc1)c1ccccc1`: the inhibition is -13.2% (inactive). Same read-out and setting: for `CC(C)c1[nH]c(=O)c(C#N)c2c1CSC(C)(C)C2` the value was -6.61% (inactive). On the same count and under the same terms, the same measure for `COc1ccc(C(CCN2CCOCC2)c2c(O)cc(OC)cc2OC)cc1` (stereo not drawn): -0.7% (inactive). With `Oc1ccccc1CNCc1ccccc1`, the inhibition is -2.38% (inactive).

With `OCc1ccccc1CNCc1ccccc1`, the inhibition was -5.52% (inactive).

`CSc1ncccc1C(=O)OCc1cccc([N+](=O)[O-])c1`: the inhibition was 0% (inactive).

As for `COc1ccc(NC(=O)N(C)C[C@@H]2OCc3cnnn3CCCC(=O)N([C@H](C)CO)C[C@H]2C)cc1`, the inhibition is 0.55% (inactive). On to `Cc1ccc(C(=O)Nc2ccc3cn[nH]c3c2)cc1S(=O)(=O)N1CCOCC1`, for which the inhibition is -0.88% (inactive).

For the molecule `O=c1oc2c3c4c(cc2c2c1CCC2)OCCN4CCC3`, the inhibition was 24.7% (inactive). Consider `CC(C)c1cc(=O)oc2c3c4c(cc12)CCCN4CCC3`, for which the inhibition was 0% (inactive). As for `N/C(=N\OC(=O)CCC1CCCCC1)c1cccc([N+](=O)[O-])c1`, the inhibition was -1.88% (inactive). For the same molecule, the inhibition under setting [1] turned out to be 1.82%. As to `O=C(CSc1ccccc1)N1CCN(S(=O)(=O)c2ccccc2F)CC1`, the inhibition is 3.25% (inactive). Turning to `C=CCn1c(NC(=O)c2ccc(Br)o2)c(S(=O)(=O)c2ccccc2)c2nc3ccccc3nc21`, the inhibition is -4.19% (inactive). The same measure, in the same setting: the same measure for `CCCCn1c(NC(=O)c2ccco2)c(S(=O)(=O)c2ccc(C)cc2)c2nc3ccccc3nc21`: -64.2% (inactive); for `OCCC1CN(Cc2cnn(-c3ccccc3Cl)c2)CCN1Cc1ccsc1` (stereo not drawn): -2.26% (inactive). As for `CC(C)N(C(=O)[C@H]1C[C@H](CC(=O)NCCN2CCOCC2)C(=O)N2CCc3c([nH]c4cc(-c5ccco5)ccc34)[C@]12C)C(C)C`, the inhibition was -6.51% (inactive). Regarding `Cc1cccc(C2c3c(n(C)c(=O)n(C)c3=O)N=C3c4ccccc4C(=O)C32)c1` (stereo not drawn), the inhibition is 2.3% (inactive). As for `Cc1nn(-c2ccccc2)c(C)c1-c1ccccc1O`, the inhibition was -5.22% (inactive). Moreover, the inhibition under setting [1] is -6.7%. Consider `C=C(CC)C(=O)c1ccc(OCC(=O)O)c(Cl)c1Cl`, for which the inhibition was -3.73% (inactive). On the same count and under the same terms, the same measure for `O=C(O)COc1ccc2nsnc2c1Cl`: -9.55% (inactive); for `CCOCCCNCC(O)c1ccccc1` (stereo not drawn): 0% (inactive). Regarding `CC1(C)CC(=NO)CC(C)(C)N1`, the inhibition is 0% (inactive). Same read-out and setting: the same measure for `Cc1cc(NS(=O)(=O)c2ccccc2)c([N+](=O)[O-])cc1C`: 4.34% (inactive); for `COc1ccc(S(=O)(=O)/N=C2/NC(=O)/C(=C\c3cc(OC)c(OC)cc3[N+](=O)[O-])S2)cc1`: 2.45% (inactive); for `COc1ccc([N+](=O)[O-])cc1NS(=O)(=O)c1ccccc1`: 5.1% (inactive). The same measure, in the same setting: for `COc1cc(C(=O)Nc2ccc(S(=O)(=O)Nc3ncccn3)cc2)c([N+](=O)[O-])cc1OC` the value was 0.74% (inactive). In the case of `Cc1ccc(/C=N/NC(=O)C(C)Oc2cccc3ccccc23)o1` (stereo not drawn), the inhibition was -3.22% (inactive). `CCC1(C)NC(=O)N(CC(=O)N2CCC(Cc3ccccc3)CC2)C1=O` (stereo not drawn): the inhibition is -9.76% (inactive). Same read-out and setting: for `CC(Cc1ccccc1)=NNc1ccc([N+](=O)[O-])cc1[N+](=O)[O-]` the value was 10.5% (inactive); for `C/C(CC(C)C)=N/Nc1ccc([N+](=O)[O-])cc1[N+](=O)[O-]`, -3.83% (inactive). Same read-out and setting: for `CC(=O)NC(C)c1nc2ccccc2n1C(C)C` (stereo not drawn) the value was -3.46% (inactive); for `COc1ccc(/C=C/C=C2\NC(=S)NC2=O)cc1`, -2.15% (inactive); for `CC(/C=C1\NC(=S)NC1=O)=C\c1ccccc1`, -7.18% (inactive).

Regarding `CCC(C)(C(=O)NC1CCCC1)N(C(=O)CNC(=O)c1ccccc1)c1c(C)n(C)n(-c2ccccc2)c1=O` (stereo not drawn), the inhibition is 0% (inactive). As to `COc1ccc(CNC(=O)c2cc3ccccc3oc2=O)cc1`, the inhibition is -1.96% (inactive). Still for that read-out and setting: for `COc1ccc(CN(C)CC(=O)Nc2c(C)cccc2C)c(OC)c1` the value was 1.51% (inactive); for `CCOc1cc(S(=O)(=O)Nc2cc(C)cc(C)c2)ccc1Cl`, 0% (inactive).

For `COc1ccc(NS(=O)(=O)c2ccc(Cl)c(N)c2)cc1Br`, the inhibition is -3.69% (inactive). On the same count and under the same terms, the same measure for `COc1ccccc1CCC(=O)N(C)CC(=O)Nc1ccc(F)cc1`: 1.3% (inactive). As to `O=C(NNc1cccc(Cl)c1)c1cccnc1Cl`, the inhibition was -5.34% (inactive).

Turning to `COc1ccc(/C=C(/C#N)C(=O)Nc2ccccc2C)cc1C(=O)O`, the inhibition is 0% (inactive). As for `COc1cc(/C=C(\C#N)C(=O)Nc2cccc3ncccc23)cc(OC)c1OC`, the inhibition was -57.5% (inactive). For `O=C(CN1CCN(C(c2ccccc2)c2ccccc2)CC1)NC(=O)NCc1ccco1`, the inhibition is -1.64% (inactive). The same measure, in the same setting: the same measure for `O=C(/C(=N/N=C/c1ccc(O)c(O)c1)c1ccccc1)c1ccccc1`: 7.23% (inactive).

Take `CCN(CC)c1ccc(/C=N/N=C(c2ccccc2)c2ccccc2)c(O)c1`: the inhibition is -35.6% (inactive). On the same count and under the same terms, for `COc1cc(/C=N/N=C(/C(=O)c2ccccc2)c2ccccc2)cc(OC)c1O` the value was 0% (inactive); for `Oc1ccc(/C=N/N(c2ccccc2)c2ccccc2)c(O)c1O`, 9.52% (inactive).

In the case of `CC(C)c1ccc(Nc2nc(N3CCOCC3)nc(N3CCOCC3)n2)cc1`, the inhibition was -4.95% (inactive). The same measure, in the same setting: for `COC(=O)C(C(=O)OC)N1C(=O)CCC1=O` the value was -3.21% (inactive); for `CC(=O)c1ccc(NC(=O)CCc2nnc3ccc(N4CCCC4)nn23)cc1`, 1.97% (inactive); for `CN(C)C1=NC[C@H](Cc2ccccc2)N1CC1CCC(C(C)(C)C)CC1` (stereo partly drawn), 0.79% (inactive). For the molecule `Cc1ccc([C@@H]2CC=C(C(=O)O)[C@H](c3ccc(Cl)cc3)N2S(=O)(=O)c2ccc(C)cc2)cc1`, the inhibition is 19.5% (inactive). As for `Cc1ccc(S(=O)(=O)N2[C@@H](c3ccc(C(C)(C)C)cc3)C(C(=O)O)=CC[C@H]2c2ccc(C(C)C)cc2)cc1`, the inhibition is -2.65% (inactive). Besides, the inhibition under setting [1] stood at 0.6%. Turning to `Cc1ccc([C@@H]2CC=C(C(=O)O)[C@H](c3ccccc3)N2S(=O)(=O)c2ccc(C)cc2)cc1`, the inhibition was -3.2% (inactive). Still for that read-out and setting: for `Cc1ccc(S(=O)(=O)N2[C@@H](c3ccc(Cl)cc3)C(C(=O)O)=CC[C@H]2c2ccc(Cl)cc2)cc1` the value was 13.5% (inactive).
